# BAZ2B inh: inhibitors of human BAZ2B bromodomain. AID 504333. hit rate 4.4% among 360,000. Potency, µM (highest dose often 114 µM), most hits filed as inhibitors. AlphaScreen BAZ2B-H3K14Ac peptide displacement; also: nearly all actives have a fitted effect of over 60% in size
#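 In this displacement format the biotinylated H3(5-23) peptide acetylated at Lys14 serves as ligand at 50 nM, with BAZ2B at 50 nM in PBS pH 7.4 containing 0.01% Tween-20. Donor and acceptor beads are 10 ug/mL final.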
# JMJD2A Tudor: inhibitors of human JMJD2A Tudor domain; Potency, µM (doses to about 114 µM), actives largely listed as inhibitors; O75164; hit rate 4.4% among 390,000; AlphaScreen JMJD2A-Tudor / H3K4me3 peptide binding; also: nearly all actives have a fitted effect of over 50% in size
# L3MBTL1 inh: blocks human L3MBTL1 | Q9Y468 | AlphaScreen L3MBTL1–H3K9me1 peptide binding | Potency, µM (doses to about 57.1 µM), actives largely listed as inhibitors | hit rate 0.66% among 230,000 | AID 485360; also: nearly all actives have a fitted effect of over 60% in size
#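 L3MBTL1 50 nM + b-AHA-H3(1-15)K9me1 75 nM, 30 min RT; compound added, 30 min RT; streptavidin donor/Ni-chelate acceptor beads 10 ug/mL each final, 30 min RT dark; AlphaScreen read.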
# G9a inh: G9a (human) methyltransferase inhibition; G9a H3K9 monomethylation, AlphaScreen, 2 h; Potency, µM (top dose mostly 102 µM), most hits filed as inhibitors; hit rate 8.8% among 350,000; also: nearly all actives have a fitted effect of over 75% in size
#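 Methyltransferase reactions run at room temperature for 2 h (20 nM enzyme, 500 nM biotin-H3K9 peptide, 20 uM SAM) after a 15 min compound preincubation; product detected by AlphaScreen beads and anti-H3K9me1 antibody.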
# HP1b binding inh: HP1-beta chromodomain-methylated histone interaction inhibition; AlphaScreen HP1-beta / biotin-H3K9me3 peptide binding; Potency, µM (doses to about 114 µM), hits mostly inhibitors; hit rate 0.56% among 390,000; AID 540317; also: nearly all actives have a fitted effect of over 70% in size
#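 Compound inhibition of the preformed complex between 50 nM HP1-beta and 50 nM biotinylated H3K9me3 peptide was read by AlphaScreen. Buffer was PBS pH 7.4 with 0.01% Tween-20. Incubations ran 30 min at room temperature, with 10 ug/mL donor/acceptor beads.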
# A number is an active result; - = inactive; ? = inconclusive; . = no result given; ! = not active in a repeat; [ ] = dose if it differs, or a comment. A selection: hits, their analogues and other compounds. The true share with any hit is near 11%. Calls follow the shape of the dose curve; as a rule, active = well fitted inhibition curve with a large enough effect; inconclusive = small, poorly fitted or top-dose-only effect; inactive = no such curve, though single readings can be large or run the other way.
SMILES,BAZ2B inh,JMJD2A Tudor,L3MBTL1 inh,G9a inh,HP1b binding inh
CC(C)CNC(=O)c1c(N)n(Cc2ccco2)c2nc3ccccc3nc12,-,-,.,45µM,-
Cc1cc(OCC(=O)N[C@@H](Cc2ccccc2)C(=O)O)c2c3c(c(=O)oc2c1)CCC3,-,-,.,-[12.7 µM],-
NC(=NCc1ccc(Cl)cc1)SCCCc1cnc[nH]1,.,.,.,-,.
COc1ccc(N2C(=O)/C(=C/c3ccc(C)o3)C(=O)NC2=S)cc1,45µM,32µM,.,10µM,-
Cc1cccc(N/N=C/c2c(O)[nH]c(=S)[nH]c2=O)c1,.,-,.,.,-
C[N+]12CCC(CC1)C(=C(c1ccccc1)c1ccccc1)C2,-,-,-,3.5µM,-
CC(C)OC(=O)c1c(N)n(Cc2ccco2)c2nc3ccccc3nc12,-,-,-,3.5µM,-
COc1ccc2c(c1)c(C(=O)O)c(C)n2CC(C)C,-,-,.,-[12.7 µM],-
O=C1NC(=O)C(=Cc2ccco2)C(=O)N1,.,45µM,.,.,-
O=C(CSC(=S)N1CCCC1)N/N=C/c1c(O)[nH]c(=S)[nH]c1=O,.,56µM,-,.,-
Cc1cc(OC(C)C(=O)NCc2cccnc2)c2c3c(c(=O)oc2c1)CCC3 (stereo not given),-,89µM,.,-,-
C=CCN1C(=O)/C(=C\c2ccc(N3CCOCC3)o2)C(=O)NC1=S,-,-,-,8.9µM,-
CCOC(=O)c1ccc2c(c1)n(Cc1ccccc1)c(C)[n+]2CC,-,-,-,-,-
CCCN1CCCC2Cc3[nH]ncc3CC21 (stereo not given),.,.,.,50µM,.
O=C1NC(=O)C(=Cc2ccc(-c3ccc(Cl)cc3)o2)C(=O)N1,?,?,-,6.3µM,-
CCOC(=O)c1c(C)n(Cc2ccco2)c2c1cc(O)c1ccccc12,-,-,.,16µM,-
CC[C@@]1(C(=O)OC)N[C@H](CN(C)C(=O)Nc2ccc(F)cc2)[C@@H]2C(=O)N(Cc3ccccc3)C(=O)[C@@H]21,.,-,-,.,-
CCOC(=O)c1ccc(N2C(=O)CC(N3CCC(O)(c4ccc(Br)cc4)CC3)C2=O)cc1 (stereo not given),-,-,.,50µM,-
C[C@H](CO)N1C[C@H](C)[C@@H](CN(C)Cc2ccc(-c3ccccc3)cc2)Oc2c(NC(=O)c3ccncc3)cccc2C1=O,.,?,-,.,-
COc1ccc(N2CCN(CCCN)CC2)cc1,.,10µM,.,.,?
C=CCSc1nnc(NC(=O)c2ccc(Cl)nc2)s1,-,-,.,-[12.7 µM],-
Cc1cc(OC(C)C(=O)NCc2ccncc2)c2c3c(c(=O)oc2c1)CCC3 (stereo not given),-,-,.,-,-
CN1C(=O)C(=Cc2ccc(Sc3ccccc3)o2)C(=O)N(C)C1=O,-,-,-,8.9µM,-
C#CCOc1ccc(OC)cc1C(c1c(C)[nH][nH]c1=O)c1c(C)[nH][nH]c1=O,-,-,-,?,-
Cc1ccc(/C=C2\C(=O)NC(=S)N(c3cccc(F)c3)C2=O)o1,50µM,45µM,?,1.8µM,?
SMILES,BAZ2B inh,JMJD2A Tudor,L3MBTL1 inh,G9a inh,HP1b binding inh
Cc1c(N=Nc2c(O)n(-c3ccc(Br)cc3)c(=O)[nH]c2=O)c(=O)n(-c2ccccc2)n1C,28µM,35µM,?,.,-
CCCN1CCO[C@@H]2c3cc(O)ccc3OC[C@H]21,-,-,-,18µM!,-
CCOC(=O)c1c(C)n(Cc2ccco2)c2ccc(OC)cc12,-,-,-,-,-
c1cnc(N2CC3(CCNCC3)C2)nc1,.,.,.,-[12.7 µM],.
CCN1C(=O)C(=Cc2ccc(N3CCOCC3)o2)C(=O)N(CC)C1=S,40µM,-,-,.,-
CNC(=S)N(C)CCc1cc2c(c(OC)c1C=C1C(=O)NC(=O)NC1=O)OCO2,?,-,-,79µM,-
COCCn1c(O)c(/C=N/NC(=O)CSC(=S)N2CCCC2)c(=O)[nH]c1=S,-,89µM,-,-,-
CCOC(OCC)P(=O)(O)CCCN,.,.,.,-,.
Cn1c(=O)n(C)c2cc(CNCCc3ccc(F)cc3)ccc21,-,-,.,-,-
COc1ccc(N2C(=O)CC(=O)NC2=O)cc1,-,-,-,-,-
NCCCN1CCN(c2ccccc2)CC1,-,?,-,.,-
CCON=O,.,.,.,-[12.7 µM],.
COC[C@H]1OC(=O)c2coc3c2[C@@]1(C)C1=C(C3=O)[C@@H]2CCC(=O)[C@@]2(C)C[C@H]1OC(C)=O,.,-,.,5µM,-
CCOP(=O)(C1=C(O)C(=O)C(C(C)(C)C)=CC1=O)c1ccccc1 (stereo not given),-,-,.,56µM,-
Cc1cc(OCC(=O)N[C@H](C(=O)O)c2ccccc2)c2c3c(c(=O)oc2c1)CCC3,-,?,-,79µM,-
CCOP(=O)(OCC)c1cccc(P(=O)(c2ccccc2)c2ccccc2)c1O,-,-,.,-,-
c1ccc(N2CC[C@@]3(CCCNC3)C2)cc1,.,.,.,-[12.7 µM],.
CN(Cc1ccccc1)C(=O)c1ccc(NC(=O)C2CCN(C(=O)OC(C)(C)C)CC2)cc1,.,?,-,.,-
O=C(Oc1ccccc1)N1CCC2(CC1)CCN(C(c1ccccc1)c1ccccc1)CC2,.,.,.,-[12.7 µM],.
COc1ccc(/C=C/C2=CCN(C)CC2)cc1,-,-,-,79µM,-
COc1cc(O)c(C(=O)O)c(-c2cc(O)c(O)cc2C)c1,56µM,13µM,.,0.35µM,?
Cn1c(O)c(N=Nc2ccc(S(=O)(=O)N3CCOCC3)cc2)c(=O)n(C)c1=O,-,-,-,?,-
CCOC(=O)c1ccc(N2C(=O)CC(N3CCC(O)(c4ccc(Cl)cc4)CC3)C2=O)cc1 (stereo not given),-,-,-,?,-
O=C1NC(=O)C(=Cc2c(Cl)cccc2Cl)C(=O)N1,.,-,.,.,-
O=C1NC(=O)C(=Cc2ccc(Sc3ccccc3)o2)C(=O)N1,?,?,-,-[12.7 µM],-
SMILES,BAZ2B inh,JMJD2A Tudor,L3MBTL1 inh,G9a inh,HP1b binding inh
O=C1NC(=O)C(=Cc2ccc(-c3ccc(F)cc3O)o2)C(=O)N1,56µM,?,?,7.1µM,-
O=C1NC(=O)C(=Cc2ccc(-c3ccc(S(=O)(=O)N4CCOCC4)cc3)o2)C(=O)N1,-,-,-,7.1µM,-
COc1ccccc1NC(=O)CCn1cnc2onc(-c3ccc(F)cc3)c2c1=O,-,-,.,-,-
CN1C(=O)C(=Cc2ccc(N3CCOCC3)o2)C(=O)N(C)C1=S,?,-,-,-,-
Cc1c(C=C2C(=O)N(C)C(=S)N(C)C2=O)c2ccccc2n1CC(=O)NCC1CCCO1 (stereo not given),?,-,.,14µM,-
CN1C(=O)C(=Cc2ccc(Sc3ccccc3)o2)C(=O)N(C)C1=S,.,50µM,.,.,?
CN1C(=O)NC(=O)/C(=C\C=C\c2ccccc2[N+](=O)[O-])C1=O,?,?,-,7.9µM,?
CCOCCCNC(=O)c1c[nH]c2ccc(S(=O)(=O)N(C)c3ccc(Cl)cc3F)cc2c1=O,-,-,.,-,-
C=CCN,.,.,.,-,.
CCOC(=O)Cn1c(C)[n+](C)c2cc(Cl)c(Cl)cc21,-,28µM,-,45µM,-
CN(C)C1C(=O)C(C(N)=O)=C(O)C2(O)C(=O)C3=C(O)c4c(O)cccc4C(C)(O)C3C(O)C12 (stereo not given),2µM,-,.,.,-

# From PubChem BioAssay
